An excerpt weighted towards active compounds, which were near 7.3% of everything screened.
VACV Venus inh: vaccinia inhibition (Venus reporter); Vaccinia virus Venus reporter expression, fluorescence; Potency, µM (titrated, usually from 36.5 µM), hits mostly inhibitors; 330,000 tested, 0.46% active; AID 720580; calls by dose curve; tested in A549 cells; further: nearly all actives have a fitted effect of over 30% in size
HCV inhibitor: inhibitors of hepatitis C virus infection; Huh7.5.1 HCVcc-Cre infection, luciferase reporter, 44 h; Potency, µM (series often up to 41.8 µM), usual class: inhibitors; 340,000 tested, 3.4% active
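Compounds are dispensed onto cells plated 4 h earlier at 1,000 per well, with HCVcc-Cre virus (about 0.5 moi) added next. Following 44 h of culture, luminescent signal is measured for 15 sec after 15 min with substrate at room temperature.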
FMDV inh: foot and mouth disease virus antiviral activity; FMDV antiviral cell-based qHTS; Potency, µM (series often up to 57.9 µM), hits mostly inhibitors; 410,000 tested, 1.2% active; AID 1159524; calls by dose curve; tested in HEK293T cells; further: read-out not given here; nearly all actives have a fitted effect of over 45% in size
Vaccinia mCherry: inhibitors of vaccinia virus infection (mCherry reporter signal); Vaccinia virus mCherry reporter infection, fluorescence; Potency, µM (series often up to 36.5 µM), hits mostly inhibitors; 310,000 tested, 0.63% active; AID 720579; calls by dose curve; tested in A549 cells; further: nearly all actives have a fitted effect of over 35% in size
HCMV inh: blocks human cytomegalovirus replication | HFF cells, HCMV-luciferase reporter, 72 h; hits give low values | activity change, negative = inhibition, % at 57.5 µM | 410,000 tested, 4.5% active | AID 1259415; in the data active means activity change below about -60%; inconclusive means no clear call, values can overlap the other calls; inactive means above about -39%
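Screen run at 2 compound doses on HFFs infected with reporter HCMV, MOI 1 PFU/cell. Luciferase activity from cell lysates at 72 h post infection gave inhibition relative to buffer-only and Salinomycin wells.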
HCV inh confirm: confirmation of hepatitis C virus inhibitors; shares compounds with HCV inhibitor; HCVcc-Cre infectious virus cell assay, luciferase, inhibition; Potency, µM (highest dose often 41.8 µM), hits mostly inhibitors; 640 tested, 78% active; AID 720575; further: nearly all actives have a fitted effect of over 80% in size
HCV cytotox: toxic to HCV host cells, flagging false HCV inhibitors. shares compounds with HCV inhibitor. HCV host cell line cytotoxicity counterscreen. Potency, µM (series often up to 41.8 µM), hits mostly inhibitors. 640 tested, 22% active. AID 720576;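 further: 44 h compound exposure; nearly all actives have a fitted effect of over 55% in size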
Of the large screens only hits and unclear results are named; the others gave an inactive call (follow-up assays come after a bar, where shown). Unless noted, the call rests on the fitted dose curve; in most records, active means well fitted curve in the direction sought with a large enough effect; inconclusive means small, poorly fitted or top-dose-only effect, or another doubt; inactive means no such curve, though single readings can be large; an effect the other way counts as inactive or inconclusive.

CCc1ccc2nc(N3CCC(C(=O)NCCC(C)C)CC3)sc2c1	none (no result: HCV inhibitor)
Cc1nn(C)c(C)c1NC(=O)CCSc1nc(-c2ccco2)cc(C(F)(F)F)n1	HCV inhibitor 4µM, HCMV inh inconclusive (no result: Vaccinia mCherry) | HCV inh confirm inconclusive | HCV cytotox inactive
COc1ccc(NC(=O)Nc2cccc(Cl)c2Cl)c(OC)n1	HCV inhibitor 2.8µM, HCMV inh -70 | HCV inh confirm inconclusive | HCV cytotox inactive
CCn1nc(C)c(CNC(=O)c2ccc(OC3CCN(Cc4ccccn4)CC3)cc2)c1C	HCV inhibitor 1µM, FMDV inh inconclusive, HCMV inh -91 | HCV inh confirm 0.56µM | HCV cytotox 1.1µM
Cc1cc(-c2ccc(S(=O)(=O)Nc3cc(Cl)ccc3C)s2)on1	none (no result: HCV inhibitor)
CCc1ccccc1NC(=S)/N=C(\N)Nc1nc(C)c2cc(C)ccc2n1	VACV Venus inh inconclusive, HCV inhibitor inconclusive, Vaccinia mCherry inconclusive, HCMV inh inconclusive | HCV inh confirm 10µM | HCV cytotox inconclusive
N#Cc1ccc(CN2CC3(CCN(C(=O)c4csnn4)CC3)C2)cc1	none (no result: VACV Venus inh, HCV inhibitor, Vaccinia mCherry, HCMV inh)
COc1ccc(CCNC(=O)Cc2c(C)c3cc4c(C)coc4cc3oc2=O)cc1OC	none (no result: HCV inhibitor)
COc1ccccc1NC(=O)c1ccc(NC(=O)COC(=O)C(C)C)cc1	none
Cc1ccc(S(=O)(=O)N2CCN(CC(=O)NC3CCCc4ccccc43)CC2)c(C)c1 (stereo unspecified)	HCV inhibitor inconclusive, FMDV inh inconclusive (no result: VACV Venus inh, Vaccinia mCherry)
COc1ccccc1NC(=O)c1ccc(NC(=O)COC(=O)c2ccc(O)cc2)cc1	HCV inhibitor inconclusive (no result: VACV Venus inh, Vaccinia mCherry) | HCV inh confirm inconclusive | HCV cytotox inconclusive
CN(C)CC/C=C1/c2ccc(F)cc2Sc2ccc(Cl)cc21	HCV inhibitor 8.9µM | HCV inh confirm 14µM | HCV cytotox inactive
Cc1ccccc1Cn1c(CN2CCC(C(=O)NCCN(C)C)CC2)cc2ccccc21	HCMV inh inconclusive (no result: HCV inhibitor)
N#C/C(=C\Nc1ccc2cn[nH]c2c1)c1nc(-c2ccccc2)cs1	HCV inhibitor 0.89µM | HCV inh confirm 3.1µM | HCV cytotox inactive
COc1ccc2nc(NC(=O)Nc3ccccc3)sc2c1	Vaccinia mCherry inconclusive
COc1ccc(C2CC(c3cccs3)=Nc3ccccc3S2)cc1 (stereo unspecified)	HCV inhibitor inconclusive (no result: VACV Venus inh, Vaccinia mCherry) | HCV inh confirm inconclusive | HCV cytotox inactive
COc1ccc(-c2cc(C(=O)Nc3ccc(C)c(C)c3)no2)cc1	none (no result: VACV Venus inh, Vaccinia mCherry)
Cc1ccc2nc(-c3cccc(Cl)c3)c(Nc3ccc4c(c3)OCO4)n2c1	none (no result: HCV inhibitor)
Oc1ccc(Br)cc1-c1ccn[nH]1	HCV inhibitor inconclusive, Vaccinia mCherry inconclusive, HCMV inh inconclusive | HCV inh confirm inactive | HCV cytotox inactive
Cc1cc(C(=O)COC(=O)c2ccc(O)cc2O)c(C)n1-c1ccccc1	VACV Venus inh inconclusive, HCV inhibitor inconclusive, Vaccinia mCherry inconclusive | HCV inh confirm 18µM | HCV cytotox inactive
CCCC(=O)Nc1cccc(NC(=O)c2cccc([N+](=O)[O-])c2C)c1	HCV inhibitor 7.9µM, FMDV inh inconclusive | HCV inh confirm 13µM | HCV cytotox inactive
CCc1ccc(C(=O)c2cn(CC(=O)Nc3ccc4c(c3)OCCO4)c3ccc(C)cc3c2=O)cc1	none (no result: HCV inhibitor)
CN(C)c1ccc(/C=C2\Oc3ccc(C#Cc4cccc(N)c4)cc3C2=O)cc1	HCV inhibitor inconclusive, Vaccinia mCherry inconclusive (no result: HCMV inh) | HCV inh confirm 8.9µM | HCV cytotox inactive
Cc1ccc(-c2nn(CC(=O)Nc3cccc(C(F)(F)F)c3)c(=O)c3ccccc23)cc1	none (no result: HCV inhibitor)
c1cc2c(cc1C1CCCCC1)c1c3n2CCCNC3CCC1 (stereo unspecified)	VACV Venus inh inconclusive, HCV inhibitor 3.5µM | HCV inh confirm 28µM | HCV cytotox 31µM
COc1ccccc1NC(=O)COC(=O)c1cc2ccccc2cc1O	none (no result: VACV Venus inh, Vaccinia mCherry)
CCOC(=O)C1=C(C)OC(N)=C(C#N)C1c1cccs1 (stereo unspecified)	none
O=C(Nc1ccc(N2CCOCC2)c(S(=O)(=O)Nc2ccccc2Cl)c1)c1ccccc1	HCV inhibitor inconclusive (no result: VACV Venus inh, Vaccinia mCherry)
Cc1cc(C(=O)N/N=C/c2ccc(O)c(O)c2O)c(C)n1-c1ccccc1	HCV inhibitor 5.6µM, HCMV inh inconclusive | HCV inh confirm 13µM | HCV cytotox inconclusive
O=C(c1cc(COc2ccc3ncccc3c2)on1)N1CCC[C@H]1CO	HCV inhibitor inconclusive, HCMV inh inconclusive | HCV inh confirm 7.9µM | HCV cytotox 14µM
O=C(N/N=C/c1ccc(-c2cccc(C(F)(F)F)c2)o1)c1ccccc1O	FMDV inh inconclusive
CC(C)CC(=O)Nc1ccc(Oc2ccc(NC(=O)CC(C)C)cc2)cc1	none (no result: VACV Venus inh, Vaccinia mCherry)
CCc1ccc(Nc2ncc3c(n2)CC(c2ccc(OC)cc2)CC3=O)cc1 (stereo unspecified)	HCV inhibitor 4µM, HCMV inh -64 (no result: VACV Venus inh, Vaccinia mCherry) | HCV inh confirm inconclusive | HCV cytotox inactive
COc1ccc(-c2csc(NC(=O)C3CSC4(C)CCC(=O)N34)n2)c(OC)c1 (stereo unspecified)	VACV Venus inh inconclusive, HCV inhibitor 8.9µM, Vaccinia mCherry inconclusive | HCV inh confirm 28µM | HCV cytotox inactive
Cc1cc(C)c2nc(NNC(=O)c3ccc(S(=O)(=O)N4CCc5ccccc5C4)cc3)sc2c1	VACV Venus inh inconclusive, HCV inhibitor 4.5µM, Vaccinia mCherry 16µM, HCMV inh -97 | HCV inh confirm 3.5µM | HCV cytotox inconclusive
Cc1ccc(C(=O)CCNc2ccc(F)c(Cl)c2)o1	HCV inhibitor 3.2µM (no result: VACV Venus inh, Vaccinia mCherry) | HCV inh confirm 2.8µM | HCV cytotox inactive
CCOc1ccc2nc(N/C(N)=N/C(=S)Nc3cccc(C)c3)nc(C)c2c1	HCV inhibitor 5.6µM | HCV inh confirm 7.9µM | HCV cytotox inactive
Cc1ccc(Cn2ccn(Cc3ccc(C)cc3)c(=O)c2=O)cc1	none (no result: HCV inhibitor)
CCNc1ncc2nc(CCc3ccccc3)c(=O)n(Cc3cccc(OC)c3)c2n1	none (no result: VACV Venus inh, HCV inhibitor, Vaccinia mCherry, HCMV inh)
N#Cc1c2ccc(O)cc2n2ccccc12	HCV inhibitor 7.1µM, Vaccinia mCherry inconclusive, HCMV inh inconclusive | HCV inh confirm 22µM | HCV cytotox inactive
Cc1ccccc1NC(=O)Nc1nc(CN(C)C)cs1	none (no result: HCV inhibitor)
COc1ccc(/C=c2\[nH]c(=O)/c(=C/c3ccc(OC)c(OC)c3)[nH]c2=O)cc1OC	none (no result: HCV inhibitor, FMDV inh, HCMV inh)
Cc1ccc([N+](=O)[O-])cc1	none
COc1ccc(Nc2nc(N)nc(CCl)n2)cc1	HCV inhibitor 4µM, HCMV inh -98 (no result: VACV Venus inh, Vaccinia mCherry) | HCV inh confirm 6.3µM | HCV cytotox 2.5µM
O=C(NCCN1CCC(Cc2ccccc2)CC1)C1CCN(S(=O)(=O)N2CCC3(CC2)OCCO3)CC1	HCV inhibitor 6.3µM, FMDV inh inconclusive (no result: VACV Venus inh, Vaccinia mCherry) | HCV inh confirm inconclusive | HCV cytotox inactive
Cc1cc2nc(-c3ccccc3)c(-c3c(F)cc(F)cc3F)nc2cc1C	none (no result: VACV Venus inh, HCV inhibitor, FMDV inh, Vaccinia mCherry)

From PubChem
